Test results taken from ChEMBL document CHEMBL3988442, “University of Dundee, Small-Polar-MMV Screening Library” (2021).
Among all 48,000 compounds or so, about 13,000 (27%) showed an effect of 50% or more. This is one part of the list.

The compounds below were run on Wolbachia pipientis (assay: Anti-Wolbachia Cell-Based Screen). Conditions: 5 µM.
Type: functional
Design: scale not given: in the data most compounds retested in dose-response had high values
CCN1CCCC(c2c(-c3ccccc3)ncn2CC(N)=O)C1 (stereo not drawn) was tested, and the “Percent Effect” value was 0.7504%. CCC[C@@H]1CN(C(=O)Cc2sc(C)nc2C)C[C@H]1C(=O)O was tested, and the “Percent Effect” value was 9.333%. For CCCNC(=O)CN1CCC(NCc2c(C)nn(C)c2OC)CC1, the “Percent Effect” value was -12.27%. For COc1ncc(NS(=O)(=O)c2ccc(F)c(F)c2)c(OC)n1, the “Percent Effect” value was -5.769%. With Cc1occc1CNC(=O)N(CCCO)C1CCc2ccccc21 (stereo not drawn) the “Percent Effect” value was -0.08809%. In the case of Cc1noc([C@@H]2CC[C@@H]3[C@@H](CCN3S(=O)(=O)C3CC3)O2)n1, the “Percent Effect” value is reported as -8.52%. With CC(=O)N1[C@H](Cn2cncn2)C[C@@H]2CN(c3ccc(C)nn3)CC[C@@H]21 the “Percent Effect” value was 0.7192%. For Cn1ncc(N2CCOC(CCNC(=O)N3CCCCC3)C2)cc1=O (stereo not drawn), the “Percent Effect” value was 104.2%. In the case of O=C(c1cncc2ccccc12)N1CCC[C@@H]1CO, the “Percent Effect” value is reported as 106.1%. In the case of CS(=O)(=O)NC(=O)c1cc(Cl)c2c(c1)OCCCO2, the “Percent Effect” value is reported as 1.063%. For COc1cc(CN2CCC(NC(=O)c3cccn3C)C2)cc(OC)c1 (stereo not drawn), the “Percent Effect” value was -4.957%. With CCn1ncc(S(=O)(=O)N[C@@H]2CCC[C@@H](n3ccnc3)[C@@H]2O)c1C the “Percent Effect” value was 136.1%. For COc1ccc(CNCc2ccnc(N3CCOCC3)c2)cc1OC, the “Percent Effect” value was -3.598%. In the case of COc1ccc(C2=CCN(C(=O)C3CCN(C)C(=O)C3)CC2)cc1 (stereo not drawn), the “Percent Effect” value is reported as -8.99%. CC(NC(=O)c1coc(COc2cccc(F)c2)n1)c1nnc(N)s1 (stereo not drawn) was tested, and the “Percent Effect” value was -13.23%. With CCc1nc2c(c(N(C)Cc3nncn3CCOC)n1)CCNCC2 the “Percent Effect” value was 0.734%. With O=C(CC1=CCCCC1)NCc1ccnc(OC2CCOCC2)c1 the “Percent Effect” value was 4.75%. With N#CCCCn1nnnc1Cc1ccc(Br)cc1 the “Percent Effect” value was -5.124%. Cc1cc(N2CCC(N(C)C(=O)Nc3ccccc3)CC2)nc(C)n1 was tested, and the “Percent Effect” value was 1.821%. In the case of CCS(=O)(=O)N1CCc2nc(N3CCCC3)nc(N(C)C)c2CC1, the “Percent Effect” value is reported as 3.292%. In the case of COc1ccccc1CN1CC(O)CN(C(=O)OCC(C)C)CC1=O (stereo not drawn), the “Percent Effect” value is reported as 126.7%. In the case of CCCN(Cc1cccnc1)C(=O)C1CCN(Cc2ccco2)CC1, the “Percent Effect” value is reported as 2.103%. In the case of COc1ncccc1CNC(=O)c1c[nH]c(=O)c(Br)c1, the “Percent Effect” value is reported as -2.261%. With O=C(Cc1ccn[nH]1)Nc1cncc(Br)c1O the “Percent Effect” value was -6.696%. In the case of CN(C)[C@@H]1CCN(c2ncccn2)[C@H]1Cc1ccncc1.O=C(O)C(F)(F)F.O=C(O)C(F)(F)F, the “Percent Effect” value is reported as -8.933%. With c1cnn(C2CN(Cc3noc(C4CC4)n3)C2)c1 the “Percent Effect” value was 20.24%. In the case of c1ccc(-c2nnc(CNCCn3cccn3)o2)cc1, the “Percent Effect” value is reported as -4.985%. In the case of O=C1N(c2ccc(Br)cc2)Cc2nc(=O)[nH]n21, the “Percent Effect” value is reported as 13.29%. For CS(=O)(=O)c1cc(Cl)cnc1C1CCN(C(=O)C2CCCO2)CC1 (stereo not drawn), the “Percent Effect” value was 120.4%. For O=C(CSCc1ccccn1)NCC1CCN(C2CC2)C1 (stereo not drawn), the “Percent Effect” value was 21.4%. CN1C(=O)CC(c2cnn(C)c2)C12CCN(C(=O)c1ccc[nH]1)CC2 (stereo not drawn) was tested, and the “Percent Effect” value was -12.5%. CC(C)N(CC(N)=O)Cc1csc(Cc2ccccc2)n1 was tested, and the “Percent Effect” value was -4.617%. With Cc1n[nH]c(C)c1CCC(=O)N(C)Cc1cn[nH]c1-c1ccc(F)cc1 the “Percent Effect” value was 62.4%. For O=C(CN1CCCC1)N1CCCC1c1nc(O)cc(-c2ccccn2)n1 (stereo not drawn), the “Percent Effect” value was 91.97%. With CC(C)N1CCC2(CC1)CC(=O)N(Cc1cc(F)cc(F)c1)C2 the “Percent Effect” value was 84.47%. In the case of CNC(=O)C(C)(C)CNC(=O)Nc1ccncc1C, the “Percent Effect” value is reported as -8.722%. For CC(C)CC(NC(=O)c1cc(-c2cccn2C)n[nH]1)c1ncnn1C (stereo not drawn), the “Percent Effect” value was 13.42%. With COc1cccc(-c2nc(CNCc3cccnc3)cs2)c1 the “Percent Effect” value was 6.915%. For COCCn1cc(C(=O)N2CCCC(n3cncn3)C2)ccc1=O (stereo not drawn), the “Percent Effect” value was -8.291%. In the case of O=C(O)C(F)(F)F.O=C(O)C(F)(F)F.O=C(O)C(F)(F)F.c1cncc(CN2CCCC3(COCCN(c4cnccn4)C3)C2)c1 (stereo not drawn), the “Percent Effect” value is reported as -4.353%. CN(C)S(=O)(=O)CCCOc1cccc(-n2ccnc2)c1 was tested, and the “Percent Effect” value was -3.335%. Cc1ccc(C)c2c(O)cc(CNCC(N)=O)nc12 was tested, and the “Percent Effect” value was -7.963%. In the case of O=c1[nH]nc2c(S(=O)(=O)N3CCOCC3)cccn12, the “Percent Effect” value is reported as 153.4%. For CN1CCOC(CNCc2ccc(OCc3ccccn3)cc2)C1 (stereo not drawn), the “Percent Effect” value was 111%. With Cc1cc(C(=O)NCCN2CCCC(C)C2)nn1C (stereo not drawn) the “Percent Effect” value was -3.799%. For Cc1cc(Cc2ccccc2F)cc(C2CCCNC2)n1 (stereo not drawn), the “Percent Effect” value was 100.5%. For CC(C)(NC(=O)C1CCN(C2CCCCC2)CC1)c1nnc(N)s1, the “Percent Effect” value was 3.743%. In the case of O=C(c1cccc(S(=O)(=O)NCCCc2ncc[nH]2)c1)N1CCOCC1, the “Percent Effect” value is reported as -4.417%.
